Data published in PubChem BioAssay (Tox21).
Values joined by “and” are separate entries in the source; they are usually repeats but may differ in a detail not shown here. Equal values may be shown once. Records with an inconclusive call do not appear. Active and inactive are the calls of the source. Calls come from the whole dose curve; as a rule, active = well fitted curve in the direction sought with a large enough effect in the repeat runs; inconclusive = weak or mixed curves; inactive = no such curve, though single readings can be large; an effect the other way counts as inactive or inconclusive.

Experiments:
[1] = qHTS RealTime-Glo MT Cell Viability Assay in HepG2 cells - 40 hour (AID 1224870); note: nearly all actives have a fitted effect of over 50% in size
Method in brief: (§1)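 Real-time viability: cells seeded at 600 per well together with NanoLuc and cell-permeant prosubstrate, compounds added after 5 h incubation. Luminescence tracked at 0, 8, 16, 24, 32 and 40 h of exposure.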

[2] = A CellTox Green Cytotoxicity Assay to monitor cytotoxicity in HEK293 cells - 40 hour (AID 1224871); note: nearly all actives have a fitted effect of over 45% in size
Method in brief: (§2)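 Cells (HEK293, 600/well) and dye reagent are dispensed together. After 5 h at 37 C, 23 nL compound is pinned in. Plates stay at 37 C for 40 h with fluorescence read at 0h, 8h, 16h, 24h, 32h and 40h.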

[3] = qHTS RealTime-Glo MT Cell Viability Assay in HEK293 cells - 16 hour (AID 1224872); note: top concentration of the series differs between compounds; nearly all actives have a fitted effect of over 50% in size
Method in brief: (§3)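 HEK293 cells were seeded at 600 cells/well together with NanoLuc luciferase and cell-permeant prosubstrate, preincubated 5 h at 37 C/5% CO2, then given compound in DMSO by pintool. Luminescence from viable-cell prosubstrate reduction was read repeatedly over 40 h.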

[4] = qHTS RealTime-Glo MT Cell Viability Assay in HEK293 cells - 40 hour (AID 1224874); conditions: RealTime-Glo luminescence; max response: stronger effect = lower value; note: nearly all actives have a fitted effect of over 50% in size
Method in brief: (§4)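 Real-time viability in HEK293: signal arises when living cells convert a prosubstrate for NanoLuc in the medium, so luminescence tracks viable cell number. Compound (23 nL, DMSO) added 5 h post-seeding; kinetic reads at 0–40 h, 37 C.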

[5] = A CellTox Green Cytotoxicity Assay to monitor cytotoxicity in HepG2 cells - 16 hour (AID 1224876); note: nearly all actives have a fitted effect of over 45% in size
Method in brief: (§5)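 Cells and non-lytic dye reagent are dispensed together (600 HepG2 cells/well) and incubated 5 h before DMSO compound transfer. Kinetic fluorescence is then recorded in the same wells during 40 h at 37 C.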

[6] = A CellTox Green Cytotoxicity Assay to monitor cytotoxicity in HepG2 cells - 24 hour (AID 1224878); note: nearly all actives have a fitted effect of over 45% in size
Method in brief: as §5

[7] = A CellTox Green Cytotoxicity Assay to monitor cytotoxicity in HepG2 cells - 40 hour (AID 1224879); note: nearly all actives have a fitted effect of over 40% in size
Method in brief: as §5

[8] = qHTS RealTime-Glo MT Cell Viability Assay in HEK293 cells - 0 hour (AID 1224880); note: top concentration of the series differs between compounds; nearly all actives have a fitted effect of over 45% in size
Method in brief: as §4

[9] = A CellTox Green Cytotoxicity Assay to monitor cytotoxicity in HEK293 cells - 32 hour (AID 1224881); note: nearly all actives have a fitted effect of over 40% in size
Method in brief: as §2

[10] = A CellTox Green Cytotoxicity Assay to monitor cytotoxicity in HepG2 cells - 0 hour (AID 1224882); note: nearly all actives have a fitted effect of over 35% in size
Method in brief: as §5

[11] = A CellTox Green Cytotoxicity Assay to monitor cytotoxicity in HepG2 cells - 32 hour (AID 1224883); note: nearly all actives have a fitted effect of over 50% in size
Method in brief: as §5

[12] = A CellTox Green Cytotoxicity Assay to monitor cytotoxicity in HEK293 cells - 8 hour (AID 1224884); note: nearly all actives have a fitted effect of over 35% in size
Method in brief: as §2

[13] = qHTS RealTime-Glo MT Cell Viability Assay in HEK293 cells - 24 hour (AID 1224886)
Method in brief: as §3

[14] = qHTS RealTime-Glo MT Cell Viability Assay in HEK293 cells - 8 hour (AID 1224887)
Method in brief: as §4

[15] = A CellTox Green Cytotoxicity Assay to monitor cytotoxicity in HEK293 cells - 16 hour (AID 1224888); note: nearly all actives have a fitted effect of over 35% in size
Method in brief: as §2

[16] = qHTS RealTime-Glo MT Cell Viability Assay in HepG2 cells - 0 hour (AID 1224889); note: nearly all actives have a fitted effect of over 50% in size
Method in brief: (§6)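 HepG2 cells were seeded at 600 cells/well together with NanoLuc luciferase and a cell-permeant prosubstrate, preincubated 5 h at 37 C/5% CO2, then pin-dosed with compounds in DMSO. Nonlytic luminescence from viable cells was read at each time point.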

[17] = qHTS RealTime-Glo MT Cell Viability Assay in HepG2 cells - 8 hour (AID 1224873); note: nearly all actives have a fitted effect of over 55% in size
Method in brief: as §1

[18] = A CellTox Green Cytotoxicity Assay to monitor cytotoxicity in HEK293 cells - 24 hour (AID 1224875)
Method in brief: as §2

[19] = qHTS RealTime-Glo MT Cell Viability Assay in HepG2 cells - 32 hour (AID 1224877); note: nearly all actives have a fitted effect of over 55% in size
Method in brief: as §6

[20] = qHTS RealTime-Glo MT Cell Viability Assay in HepG2 cells - 16 hour (AID 1224885); note: nearly all actives have a fitted effect of over 50% in size
Method in brief: as §6
% is set by controls: 0 for no effect and ±100 for the full control effect.

C[C@@H]1CCN(C(=O)[C@H](CCCN=C(N)N)NS(=O)(=O)c2cccc3c2NC[C@H](C)C3)[C@@H](C(=O)O)C1
inactive: Potency [1] | Potency [2] | Potency [3] | max response [4] 4.96% | Potency [5] | Potency [6] | Potency [7] | Potency [8] | Potency [9] | Potency [10] | Potency [11] | Potency [12] | Potency [13] | Potency [14] | Potency [15] | Potency [16]

O=C1CCCCCCCCCCCN1
inactive: Potency [1] | Potency [2] | Potency [17] | max response [4] 0.14% and 1.61% | Potency [18] | Potency [5] | Potency [19] | Potency [6] | Potency [7] | Potency [8] | Potency [9] | Potency [10] | Potency [11] | Potency [12] | Potency [20] | Potency [14] | Potency [15] | Potency [16]

CC(C)(CC(=O)O)C(=O)O
inactive: Potency [1] | Potency [2] | Potency [3] | max response [4] 0.211% | Potency [18] | Potency [5] | Potency [6] | Potency [8] | Potency [9] | Potency [10] | Potency [12] | Potency [20] | Potency [13] | Potency [14] | Potency [15] | Potency [16]

O=C(O)Cc1ccc(CCNS(=O)(=O)c2ccc(Cl)cc2)cc1
inactive: Potency [1] | Potency [2] | Potency [17] | max response [4] -1.15% | Potency [18] | Potency [5] | Potency [19] | Potency [6] | Potency [7] | Potency [8] | Potency [9] | Potency [10] | Potency [11] | Potency [12] | Potency [20] | Potency [13] | Potency [14] | Potency [15] | Potency [16]

CC(C)NCCCC1(C(N)=O)c2ccccc2-c2ccccc21
inactive: Potency [1] | Potency [2] | Potency [3] | max response [4] -19.1% | Potency [18] | Potency [5] | Potency [19] | Potency [7] | Potency [8] | Potency [10] | Potency [11] | Potency [12] | Potency [20] | Potency [13] | Potency [14] | Potency [15] | Potency [16]

O=C(O)CN(CCOCCOCCN(CC(=O)O)CC(=O)O)CC(=O)O
inactive: activity change, negative = cytotoxic [1] 0.968% [at 0.29 µM] | cytotoxicity increase [2] 0.853% [at 0.29 µM] | activity change, negative = cytotoxicity [3] -0.382% [at 0.29 µM] | activity change [18] 5.13% [at 0.29 µM, stronger effect = higher value] | cytotoxicity increase [5] -23.6% [at 0.29 µM] | activity change, negative = cytotoxic [19] 3% [at 0.29 µM] | cytotoxicity [6] -22.1% [at 0.29 µM] | cytotoxicity increase [7] -20% [at 0.29 µM] | activity change, negative = cytotoxicity [8] 4.27% [at 0.29 µM] | cytotoxicity [10] -19.1% [at 0.29 µM] | cytotoxicity increase [11] -22.8% [at 0.29 µM] | cytotoxicity increase [12] 1.88% [at 0.29 µM] | activity change, negative = cytotoxicity [13] -2.79% [at 0.29 µM] | activity change, negative = cytotoxicity [14] 1.96% [at 0.29 µM] | activity change [15] 1.33% [at 0.29 µM, stronger effect = higher value] | activity change, negative = cytotoxicity [16] -0.153% [at 0.29 µM]
